This excerpt belongs to a sample that is enriched for hits.
VACV mCherry inh: inhibitors of vaccinia virus infection (mCherry reporter signal) | Vaccinia virus mCherry reporter infection, fluorescence | Potency, µM (top dose mostly 36.5 µM), without a hit: at the top dose activity change, negative = inhibition, most hits filed as inhibitors | 310,000 compounds, 0.63% hits; calls by dose curve; tested in A549 cells; note: potency is the fitted concentration of half-maximal effect; % is set by controls: 0 for no effect and ±100 for the full control effect; nearly all actives have a fitted effect of over 35% in size
VACV Venus inh: inhibitors of vaccinia virus (Venus reporter) | Vaccinia virus Venus reporter expression, fluorescence | Potency, µM (series often up to 36.5 µM), without a hit: top-dose activity change, negative = inhibition, most hits filed as inhibitors | 330,000 compounds, 0.46% hits | AID 720580; calls by dose curve; tested in A549 cells; note: potency is the fitted concentration of half-maximal effect; % is set by controls: 0 for no effect and ±100 for the full control effect; nearly all actives have a fitted effect of over 30% in size
Shiga toxin inh: inhibitors of Shiga toxin in Vero cells; inhibition, % at 38.7 µM; 290,000 compounds, 9.2% hits; Vero cells, Shiga toxin protein synthesis inhibition reporter; in the data active = inhibition mostly above about 28%, no sharp cut-off; inactive = mostly below about 43%; note: 0% is about no effect
Cycloheximide cs: counter-screen hit for Shiga toxin inhibitors, cycloheximide. cell reporter, cycloheximide protein synthesis inhibition counterscreen. max response, %. 300,000 compounds, 12% hits; in the data active = max response mostly above about 13%, no sharp cut-off; inactive = mostly below about 14%; note: read at 38.3 µM for the half of the compounds with a filed dose; 0% is about no effect
Marburg entry inh: inhibitors of Marburg virus binding or cell entry; Marburg virus pseudotyped entry inhibition, cell reporter; Potency, µM (series often up to 37.8 µM), inactives show top-dose activity change, negative = inhibition, hits mostly inhibitors; 300,000 compounds, 1.8% hits; AID 540276; calls by dose curve; tested in HEK293 cells; note: potency is the fitted concentration of half-maximal effect; % is set by controls: 0 for no effect and ±100 for the full control effect
Lassa entry inh: Lassa virus entry inhibition; Lassa virus pseudotype entry inhibition, cell reporter; Potency, µM (top dose mostly 37.9 µM), for the others: top-dose activity change, negative = inhibition, hits mostly inhibitors; 300,000 compounds, 1.2% hits; AID 540256; calls by dose curve; tested in HEK293 cells; note: potency is the fitted concentration of half-maximal effect; % is set by controls: 0 for no effect and ±100 for the full control effect; nearly all actives have a fitted effect of over 50% in size
* hit, by the source's call; i = inactive; ? = inconclusive; . = no result given; [ ] = dose if it differs, or a comment.

SMILES | VACV mCherry inh | VACV Venus inh | Shiga toxin inh | Cycloheximide cs | Marburg entry inh | Lassa entry inh
Cc1ccc(NC(=O)CS(=O)CC(=O)Nc2cccc(C)c2C)cc1F (centres undefined) | . | . | -1 | -5 | -12% | 2%
Cc1cccc(C2c3[nH]c4ccccc4c3CCN2C(=O)c2nn(C)c(=O)c3ccccc23)n1 (centres undefined) | 3% | -6% | -4 | -2 | ? | 11µM*
N/C(=N\OC(=O)Cc1cccs1)c1cccc([N+](=O)[O-])c1 | -8% | 6% | 44* | 26* | 21% | ?
O=C(c1ccc(CS(=O)c2cccc(Cl)c2)o1)N1CCN(C2CCCCC2)CC1 (centres undefined) | 3%[7.34 µM] | 2%[7.34 µM] | -2 | -7 | . | .
Cn1c(SCC(=O)N/N=C/c2ccc([N+](=O)[O-])s2)nnc1-c1ccc(Cl)cc1 | -2% | -7% | -11 | 10* | 12µM* | ?
O=Cc1cccn1-c1ccc2ccccc2c1 | . | . | 42* | 29* | . | .
O=C(CSc1nc2ccccc2[nH]1)Nc1ccccc1F | -15% | -12% | 25 | 13 | 5% | -5%
O=c1c2ccccc2nnn1CSc1nc2ccccc2c(=O)n1CCCO | -14% | -13% | 3 | 16 | ? | 13%[46.1 µM]
c1ccc(-c2noc(-c3ccc4ccccc4c3)n2)nc1 | . | . | -15 | -4 | 1.6µM* | 0.29µM*
O=C(N/N=C/c1c(O)n(CCc2ccccc2)c(=O)[nH]c1=O)c1ccncc1 | -14% | -2% | -15 | -7 | 4% | 11%
CC(=O)c1ccc(S(=O)(=O)N2CCN(C(=O)CN3C(=O)NC4(CCCC4)C3=O)CC2)cc1 | -18% | -4% | . | . | 17%[46.1 µM] | 9%
N#C/C(=C(/O)CCl)c1nc2c(s1)CCc1ccccc1-2 | -17% | -26% | 54* | 30* | 21%[46.1 µM] | 12%
Cc1ccc(/C=N/Nc2nnc(Cc3ccccc3)c(=O)[nH]2)o1 | i | -12% | -6 | -1 | ? | ?
O=C(N/N=C/c1ccc[nH]1)c1ccccc1O | -13% | -7% | 40* | 37* | -17%[14.2 µM] | -13%
COc1ccc(C)cc1NC(=O)C(Sc1nnc(-c2ccncc2)n1-c1ccc(Cl)cc1)c1ccccc1 (centres undefined) | ? | ? | 13 | -5 | ? | ?
CC[C@]12c3[nH]c4cc(-c5ccco5)ccc4c3CCN1C(=O)[C@@H](CC(=O)NCCc1ccccn1)C[C@@H]2C(=O)N1CCN(C(=O)c2ccco2)CC1 | -27% | ? | . | . | . | .
CC(=O)/C(C#N)=C1\NC(=O)C(Cc2ccccc2Cl)S1 (centres undefined) | ? | 57% | -31 | -2 | ? | 2.3µM*
CCOc1ccc(OCc2ccc(C(=O)N(CC)CC)cc2)cc1 | -14% | -26% | 122* | 32* | . | .
O=C(Nc1cccc(-c2nc3cccnc3s2)c1)c1ccc(Cl)nc1 | i | 15% | 21 | 7 | 2%[46.1 µM] | 21%[46.1 µM]
C=CCOc1ccc2c(c1)C(=NO)c1cc(OCC=C)ccc1-2 | . | . | 14 | 10 | 0% | .
COc1ccc(NC2c3ccccc3C(=O)N2c2ccccn2)cc1 (centres undefined) | . | . | 45* | 20* | . | .
O=C(Nc1ccc(F)c(Cl)c1)c1cc(-c2ccco2)on1 | -14% | -16% | 62* | 16 | 4%[46.1 µM] | -3%
CCC(C)NC(=O)c1ccc(N2CC3CC(C2)c2cccc(=O)n2C3)c(NC(=O)c2c(F)cccc2F)c1 (centres undefined) | -9% | -9% | . | . | . | .
CCOc1ccc(-c2nnc(SCC(=O)Nc3cc(C)on3)o2)cc1 | -14% | -18% | 11 | 2 | ? | -23%
O=C(N=C1N=C2C=CC(Br)=CN2Cc2ccccc21)c1ccc([N+](=O)[O-])cc1[N+](=O)[O-] | -20% | -8% | 61* | 40* | -9%[46.1 µM] | 5%
SMILES | VACV mCherry inh | VACV Venus inh | Shiga toxin inh | Cycloheximide cs | Marburg entry inh | Lassa entry inh
O=C(Nc1cccc(-c2csc(-c3ccccc3)n2)c1)c1cccs1 | ? | ? | 19 | 7 | ? | ?
O=C(/C=C/c1cccc([N+](=O)[O-])c1)Nc1ccc(NC(=O)c2cccs2)cc1 | i | -11% | -5 | 1 | -8% | 2%
Cc1cccc(NC(=O)c2sc3nc(-c4ccccc4)cn3c2C)n1 | -25% | -23% | 66* | 36* | ? | ?
CCOC(=O)C1CCN(C(=O)Cn2ncc3c4ccccc4n(Cc4ccccc4)c3c2=O)CC1 | -14% | -16% | . | . | 1%[46.1 µM] | -26%[46.1 µM]
NC(=O)c1cc(C(=O)Cc2ccc(Cl)cc2)c[nH]1 | -17% | -6% | 40* | 23* | 21% | 3%
On1c(-c2ccccc2)nc2ccc(Cl)cc21 | . | . | 84* | 26 | 0% | ?
COc1ccc(/C=N/NC(=O)c2[nH]ncc2Br)c(OC)c1 | i | -7% | 68* | 38* | 15% | ?
NC(=O)C1CCN(CC(O)COCc2ccccc2Cl)CC1 (centres undefined) | -13% | 2% | -9 | -8 | -3% | 7%
Oc1ccc2oc3c(c2c1C=NCc1ccncc1)CCCC3 | ? | -16% | 28 | -1 | 4%[46.1 µM] | ?
C/C(=N/NC(=O)c1ccccc1)c1ccc(NC(=O)C(F)(F)F)cc1 | ? | ? | 135* | 43* | 0%[46.1 µM] | 1%[46.1 µM]
COC(=O)C(Cc1ccc(OC(=O)c2ccc(C(F)(F)F)cc2)cc1)N1Cc2ccccc2C1=O (centres undefined) | -6% | -5% | 69* | 43* | ? | 10%
CCc1nc(SCc2ccccc2C#N)n[nH]1 | 0% | -14% | 2 | -2 | 7% | 9%
Cc1ccc(S(=O)(=O)Oc2ccc(N3C(=O)C4C5CCC(C5)C4C3=O)cc2)cc1 (centres undefined) | i | -7% | 12 | 18 | ? | -8%[46.1 µM]
CC(=O)c1cccc(NC(=O)c2cc(-c3ccc4c(c3)OCCO4)on2)c1 | -18% | -18% | . | . | 20%[46.1 µM] | 7%[46.1 µM]
O=c1oc2cc(O)ccc2cc1-c1nc2c(s1)CCc1ccccc1-2 | -6% | 16% | -7 | 2 | 14% | ?
COc1ccc(CNC(=O)C(=O)NCC2OCCN2S(=O)(=O)c2ccc(F)cc2)cc1 (centres undefined) | i | -4% | 32* | 28* | -7% | -4%
Cc1cc(C)cc(C(=O)NCCc2sc(-c3ccc(F)cc3)nc2C)c1 | -4% | 3% | . | . | . | -3%[46.1 µM]
Cc1ccc(NC(=O)CSc2nnnn2C)cc1S(=O)(=O)N(C)C | i | -11% | 31 | 17* | 2% | 26%
O=C(N/N=C\c1cccnc1)c1ccc(Br)s1 | -17% | -4% | 60 | 34* | 3% | 1%
CC(C)(C)NC(=O)c1cccc(NC(=O)Cc2cccs2)c1 | 1% | -6% | -2 | 2 | -1%[46.1 µM] | ?
COc1ccccc1-c1cnn2c(NCc3ccccc3)cc(C)nc12 | . | . | 34 | 12 | . | .
Oc1cncc(-c2cccnc2)c1 | i | -11% | . | . | . | .
Cc1cccc(NC(=S)N/N=C/c2ccc([N+](=O)[O-])s2)c1 | 11µM* | 22µM* | 32* | 19 | ? | 16µM*
O=C(c1cn(-c2ccccc2)nc1-c1cccs1)N1CCN(c2ccccn2)CC1 | . | . | 43* | 16* | -10% | -1%
O=C(NN=Cc1cccc([N+](=O)[O-])c1)c1cccc2ccccc12 | -6% | -17% | . | . | 26% | -10%
CCC(C)NC(=O)C1CCN(S(=O)(=O)c2ccc3c(ccn3CC)c2)CC1 (centres undefined) | -10% | -4% | . | . | . | 18%[46.1 µM]
CCCC(=O)NC(c1ccc(OC)cc1)c1c(O)ccc2ccccc12 (centres undefined) | ? | -23% | -13 | -3 | ? | ?
O=[N+]([O-])c1ccccc1N/N=C/c1cccc(O)c1O | . | . | 115* | 30* | . | .

Screening data deposited in PubChem by National Center for Advancing Translational Sciences (NCATS).
